Data taken from PubChem BioAssay AID1159580 (chemical genetic matrix, 2015).
In all, about 5,500 compounds went through this assay and about 2,000 (36%) were called active. Not shown: some 18% with an inconclusive outcome. Some of the results follow. A number with no mark means an inactive call. Rule as the data show it: active = normalized growth mostly below about 0.91 (no sharp cut-off); inconclusive = no clear call, values can overlap the other calls; inactive = mostly above about 0.92.

Assay: chemical genetic growth profiling, strain panel (AID 1159580);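 also: tested at 20 µM; growth read once vehicle control cultures reached saturation at 30 °C; 1 = growth at the plate median or of vehicle wells; lower values mean less growth of the strain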
Conditions: S. cerevisiae deletion strains, growth OD
[1] = locus YAL040C, strain CLN3, active compounds read low
[2] = locus YCL061C, strain MRC1 (second series), active compounds read low
[3] = locus YDR363W, strain ESC2, active compounds read low
[4] = locus YER002W, strain NOP16, active compounds read low
[5] = locus YMR263W, strain SAP30, active compounds read low
[6] = locus YNL128W, strain TEP1, active compounds read low
[7] = locus YNL175C, strain NOP13, active compounds read low
[8] = locus YNL197C, strain WHI3, active compounds read low
[9] = locus YNL224C, strain SQS1, active compounds read low
[10] = locus YOR083W, strain WHI5 (second series), active compounds read low

Compound | normalized growth [1] | normalized growth [2] | normalized growth [3] | normalized growth [4] | normalized growth (locus YGR229C, strain SMI1, active compounds read low) | normalized growth [5] | normalized growth (locus YMR307W, strain GAS1, active compounds read low) | normalized growth [6] | normalized growth (locus YNL153C, strain GIM3, active compounds read low) | normalized growth [7] | normalized growth [8] | normalized growth [9] | normalized growth [10] | normalized growth (locus YPL055C, strain LGE1, active compounds read low) | normalized growth (locus YPL241C, strain CIN2, active compounds read low) | normalized growth (locus YAL013W, strain DEP1, active compounds read low) | normalized growth (locus YDR150W, strain NUM1, active compounds read low) | normalized growth (locus YNL322C, strain KRE1, active compounds read low)
CC(CCc1ccc(O)cc1)NCCc1ccc(O)c(O)c1 (stereo not drawn) | 1.01 | 0.812 (active) | 0.969 | 0.993 | 0.708 (active) | 1.01 | 0.947 | 1.01 | 0.944 | 1.01 | 1.03 | 1.02 | 0.98 | 0.756 (active) | 0.927 (active) |  |  | 
CNCCc1ccc(O)c(O)c1 | 0.991 | 0.956 | 1.03 | 1 |  | 1 |  | 0.996 |  | 1 | 1.02 | 1 | 0.976 |  |  | 0.964 | 0.922 (active) | 0.979
